SMILES strings stand for the structures. About 83,000 compounds went through this panel and 20% of them were active in at least one assay; those are over-represented in the sample as a whole.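 Cells were grown in 96-well plates and exposed to the test compound at a single concentration for 48 hours; results are reported as percent growth, with values below 10 considered active.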 Unmarked numbers belong to inactive results. Active and inactive are the calls of the source.

This assay has as its system NCI/ADR-RES ovarian. In words: NCI-60 one-dose screen, 48 h (100 = growth as untreated, 0 = no growth, -100 = all killed). To be noted: 10 µM unless noted. As to the method: Growth inhibition of the NCI/ADR-RES human […] tumor cell line is measured as a screen for anti-cancer activity. Cells are grown in 96 well plates and exposed to the test compound for 48 hours. Compounds are tested at a single concentration, which is 10^-5 M for most compounds. The reported endpoint is percent growth (GI% or GIPRCNT), where numbers from 0 - 100% represent growth inhibition, and numbers from -100% - 0 represent cell death. For example, a value of 40 represents 60% growth inhibition. A value of 0 means no net growth occurred over the course of the experiment. A value of -40 indicates 40% of cells at the beginning of the experiment died by the end of the experiment. A value of -100 means all cells are dead at the end of the experiment.
NCI-60 Human Tumor Cell Lines Screen was performed using the standard one-dose NCI protocol, which is described in more detail at https://dtp.cancer.gov/discovery_development/nci-60/default.htm.
Compounds with GIPRCNT values below 10 were considered active. Activity score was based on GIPRCNT using the following formula: […]
Score is 0 for GIPRCNT values of 100 or above, 50 for GIPRCNT values of 0, and 100 for GIPRCNT values of -100.
With `Oc1ccc2ccccc2c1C1NN=C(c2ccccc2)S1` (stereo not given), the growth was 19.5%. As for `O=C(O)c1ccccc1Oc1cc(-c2ccco2)nc(OCCBr)n1`, the growth is 105%.

Regarding `O=c1nc(NO)[nH]c(=O)n1Cc1ccccc1`, the growth was 105%. Regarding `COc1ccc(/C=C2\SC(=O)N(CN3CCN(c4cc5c(cc4F)c(=O)c(C(=O)O)cn5C4CC4)CC3)C2=O)cc1`, the growth was 103%. As to `COc1cc(-c2nc(Nc3nc4ccccc4[nH]3)nc(N)c2C#N)cc(OC)c1OC`, the growth was 97.9%. In the case of `N#C/C(=C\c1ccc[nH]1)c1cc2ccccc2[nH]1`, the growth is 76.9%. In the case of `CCCCCCCCCCCCCCCC[N+]1(C)CCOCC1` it was 94.9%; in that of `O=C1N/C(=C\c2ccccc2)c2ncccc21`, 103%; in that of `C=C1CC[C@@H]2[C@@](C)(CCC[C@]2(C)C(=O)O)[C@@H]1CC[C@H](CO)CCO`, 104%.

Regarding `COc1cc(/C=N/NC(=O)c2cnn3c2NC(c2ccccc2)C3)ccc1OC1CCCC1` (stereo not given), the growth is 14%. As to `CCCCCCCC/C=C\CCCCCCCCOc1cccc(CC(=O)NCC[N+]2(C)CCCCC2)c1`, the growth was 102%. `O=C(c1ccc2ncc(-c3nc(NC4CC4)ncc3F)n2c1)N1CCOCC1`: the growth was 48.2%. For the molecule `O=S(=O)(Nc1ncccn1)c1ccc(Nc2ccc3nnc(-c4ccncc4)n3n2)cc1`, the growth is 102%. Take `CCCN(CCC)c1ccc(/C=C/c2ccc3cc(OCC)ccc3n2)cc1`: the growth is 93.1%.

Regarding `NC(=S)N/N=C1\c2ccccc2-c2c(F)c(F)c(F)c(F)c21`, the growth was 10.2%. In the case of `NC(=O)c1cc(I)ccc1NC(=O)COc1ccccc1`, the growth is 4.28% (active).

As to `COc1ccc(-c2c(-c3cc4c(c(OC)c3OC)OCO4)noc2N)cc1`, the growth was 2.53% (active). On to `C=CC[P+](c1ccccc1)(c1ccccc1)c1ccccc1`, for which the growth was 112%.

Consider `CC(C)(C)[Si](C)(C)OC1[C@@H](COC(N)=O)O[C@@H](n2cnc3c(N)ncnc32)[C@H]1O[Si](C)(C)C(C)(C)C` (stereo not given in full), for which the growth was 87.4%. On to `COc1cc(C(F)(F)F)ccc1-c1cc(-c2ccc(F)cc2)n[nH]1`, for which the growth is 91.5%. Consider `CCCCCCCCCCCC(=O)[O][Sn]([CH2]CCC)([CH2]CCC)[CH2]CCC`, for which the growth was -80.5% (active). On to `COc1c(Cl)ccc2c(-c3nc4cc(Cl)c(F)cc4s3)cc(=O)oc12`, for which the growth was 33%. For `COc1ccc(/C=N/OCC(O)CNCc2ccccc2)cc1OC1CCCC1` (stereo not given), the growth was 104%. Turning to `CC1SC(c2ccc(Cl)cc2)N(CCc2cccs2)C1=O` (stereo not given), the growth is -11% (active).

Turning to `CCCCCCCC/C=C\CCCCCCCCOc1cccc(CC(=O)NCC[N+]2(C)CCOCC2)c1`, the growth was 112%. For the molecule `CCCCC1COc2cccc3c(SCC(=O)N(C)c4cccc5ccccc45)cc[n+]1c23` (stereo not given), the growth was 104%. Turning to `Cc1nn(CC(=O)O)c2c1C(=O)CC(C)(C)C2`, the growth was 99.5%.

For the molecule `CCC(C)Oc1cc(/C=N/NC(=O)c2cnn3c2NC(c2ccccc2)C3)ccc1OC` (stereo not given), the growth is 18.6%. As for `COc1ccc(/C=N/NC(=O)c2cnn(CC(O)Cc3ccccc3)c2N)cc1OC1CCCC1` (stereo not given), the growth is 88.3%.

With `Cn1cc(C(=O)NCCC(=N)N)cc1NC(=O)CN=C(N)N`, the growth was 94.2%.

`C=CC(=O)N1CC2(CC(n3nc(-c4ccc(Oc5ccccc5)cc4)c4c(N)ncnc43)C2)C1`: the growth was 41.6%. With `Cc1ccc2c(c1)c(Sc1ccc(C(=O)NO)cc1)c1n2CN(C)CC1` the figure was 53.1%; with `Cc1cc(C)c(S(=O)O)c(C)c1`, 97%; with `C=C(C)CCCC(C)CC#N` (stereo not given), 107%.

With `CC1(C)CC(=O)C2=C(C1)Nc1cc3c(cc1C2c1ccc(F)cc1)OCO3` (stereo not given), the growth is 90.7%. Regarding `COc1nc2c(cc1S(=O)(=O)c1ccccc1)CCc1c-2cnn1-c1ccccc1Cl`, the growth was 70.2%.

In the case of `Cc1ccc(N=c2nc3sc4c(C)ccc(C)c4n3c(N)c2C#N)cc1`, the growth is 106%. In the case of `ONc1nc(NO)c2[nH]cnc2n1` it was 74.7%; in that of `Cn1c2c(cc(S(=O)(=O)c3ccccc3)c1=O)CCc1c-2cnn1-c1ccccc1Cl`, 113%; in that of `C[C@@H](Oc1cc(-c2cnn(C3CC4(CCNCC4)C3)c2)cnc1N)c1c(F)ccc(Cl)c1Cl`, 61.5%.
